Where “and” joins values, the source holds several entries; their conditions need not be identical. Identical values can stand only once. Inconclusive results are not listed. The source holds several records for some structures; these can differ, active in one and inactive in another. Calls of active or inactive are those of the source. How the source made its calls, unless noted: active means hit-call score of the fitted dose curve at least 0.9, where 1 is the maximum; inactive means score below 0.9.
Key:
[1] = read-out: Monokine induced gamma interferon (MIG), CXCL9 (gene 4283); test: BSK_KF3CT_MIG: BioMAP Diversity Plus: KF3CT Assay for Monokine induced gamma interferon (MIG) Biomarker Activity (AID 2284248); conditions: primary human keratinocytes with fibroblasts
In short: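 Parallel cultures were stained with SRB (560 nm) to check cytotoxicity. MIG was quantified by ELISA in a primary human skin keratinocyte/fibroblast co-culture 24 h post-dosing, with gain of signal fitted relative to DMSO.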

[2] = read-out: Interferon-inducible T-cell alpha chemoattractant (ITAC), CXCL11 (gene 6373); test: BSK_BE3C_ITAC: BioMAP Diversity Plus: BE3C Assay for Interferon-inducible T-cell alpha chemoattractant (ITAC) Biomarker Activity (AID 2284279); conditions: primary human bronchial epithelial cells
In short: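 Steps: dose human bronchial epithelial cells with chemical; incubate 24 h; measure I-TAC by ELISA; fit endpoint in positive direction against DMSO control. Cytotoxicity was checked in parallel cultures by SRB staining at harvest.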

[3] = read-out: Interleukin-8 (IL8), CXCL8 (gene 3576); test: BSK_BE3C_IL8: BioMAP Diversity Plus: BE3C Assay for Interleukin-8 (IL8) Biomarker Activity (AID 2284280); conditions: primary human bronchial epithelial cells
In short: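 Dose human bronchial epithelial cells with chemical; incubate 24 h; quantify IL-8 by ELISA; fit response upward versus DMSO controls.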

[4] = read-out: Plasminogen activator inhibitor-1 (PAI1), SERPINE1 (gene 5054); test: BSK_CASM3C_PAI1: BioMAP Diversity Plus: CASM3C Assay for Plasminogen activator inhibitor-1 (PAI1) Biomarker Activity (AID 2284284); conditions: primary human coronary artery smooth muscle cells;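 further: PAI-1 protein level measured by ELISA 24 h after dosing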
[5] = read-out: Intercellular Adhesion Molecule 1 (ICAM1), ICAM1 (gene 3383); test: BSK_hDFCGF_ICAM1: BioMAP Diversity Plus: hDFCGF Assay for Intercellular Adhesion Molecule 1 (ICAM1) Biomarker Activity (AID 2284287); conditions: primary human foreskin fibroblasts
In short: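 ICAM-1 ELISA readout 24 h after dosing, DMSO as baseline, in human dermal foreskin fibroblast cultures. Cytotoxicity checked in parallel wells by SRB staining (0.1% SRB, 10% TCA fixation, 560 nm).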

CD69, CD69 (gene 969) = test: BSK_LPS_CD69: BioMAP Diversity Plus: LPS Assay for CD69 Biomarker Activity (AID 2284303); conditions: primary human HUVEC with PBMC
In short: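 CD69 surface levels were read by ELISA after 24 h chemical treatment of an LPS-stimulated HUVEC plus PBMC co-culture; positive-direction fit against DMSO vehicle.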

[6] = ATG_TGFb_CIS: Attagene CIS-FACTORIAL HepG2 Assay for human Transforming Growth Factor (TGF) (AID 2282967); conditions: HepG2 Attagene CIS TGFb reporter, mRNA transcription; actives raise or lower the signal
In short: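 Endogenous TGFB1-linked transcription factor activity read as reporter mRNA via RT-PCR and capillary electrophoresis, 24 h after dosing transiently transfected HepG2 cells. Gain or loss of signal fitted relative to DMSO.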

[7] = ATG_VDRE_CIS: Attagene CIS-FACTORIAL HepG2 Assay for human Vitamin D Receptor Element (VDRE) (AID 2282968); conditions: HepG2 VDRE cis-reporter transcription, actives raise or lower the signal
In short: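 Transient MRTU transfection of HepG2, 24 h compound exposure. Readout: reporter transcripts via RT-PCR and capillary electrophoresis, fluorescence. Bidirectional fit vs DMSO.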

[8] = ATG_GAL4_TRANS: Attagene TRANS-FACTORIAL HepG2 Assay for GAL4 (Internal Marker) (AID 2282976; active means hit-call score of the fitted dose curve at least 0.9, where 1 is the maximum); conditions: HepG2 Attagene TRANS GAL4 internal marker reporter
In short: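 In transfected human HepG2 liver cells dosed 24 h, GAL4 reporter mRNA serves as a baseline marker. Detection by RT-PCR with fluorescent capillary electrophoresis, activity fitted upward relative to DMSO.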

[9] = target: Oxysterols receptor LXR-beta (Homo sapiens) (UniProt P55055); test: ATG_LXRb_TRANS: Attagene TRANS-FACTORIAL HepG2 Assay for human Liver X Receptor beta (LXRb) (AID 2282981; active means hit-call score of the fitted dose curve at least 0.9, where 1 is the maximum); conditions: HepG2 Attagene TRANS GAL4-LXRb reporter, mRNA
In short: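 Readout: fluorescent reporter mRNA fragments resolved by capillary electrophoresis after RT-PCR. System: transiently transfected human HepG2, exogenous LXRb-Gal4 chimera driving GAL4-UAS reporter, 24 h dosing. Activity fitted upward against DMSO baseline.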

[10] = target: human Vitamin D Receptor (VDR), VDR (gene 7421) (UniProt P11473); test: ATG_VDR_TRANS: Attagene TRANS-FACTORIAL HepG2 Assay for human Vitamin D Receptor (VDR) (AID 2283022; active means hit-call score of the fitted dose curve at least 0.9, where 1 is the maximum)
In short: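 Transactivation by an exogenous VDR-Gal4 chimera in transiently transfected HepG2 cells was measured as reporter transcript level 24 hours after chemical treatment. RT-PCR products were analysed by capillary electrophoresis and fitted in the positive direction relative to DMSO.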

[11] = CCTE_Shafer_MEA_acute_firing_rate_mean: CCTE's Neural Acute Assay for Mean Firing Rate, Shafer Lab (AID 2284009);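 further: analyzed for loss of signal so actives lower firing rate relative to DMSO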
In short: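 Rat cortical neuron cultures matured to DIV 13 or 15, equilibrated 20 min at 37 C, then recorded 40 min for baseline. Compound (0.03-40 uM) added and a further 40 min recorded; percent change in mean firing rate calculated per well.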

[12] = CCTE_Shafer_MEA_acute_burst_number: CCTE's Neural Acute Assay for Single-Electrode Bursts, Shafer Lab (AID 2284013)
In short: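 Percent change in single-electrode burst number per well, from 40-min recordings taken before and after adding compound (0.03-40 uM) to primary rat cortical neurons on MEA plates at DIV 13 or 15, 37 C.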

[13] = CCTE_Shafer_MEA_acute_burst_duration_mean: CCTE's Neural Acute Assay for Mean Burst Duration, Shafer Lab (AID 2284014);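 further: hits are decreases in mean burst duration relative to DMSO controls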
In short: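 Rat cortical cultures, DIV 13/15; 40 min baseline, then 40 min with compound (0.03-40 uM), 37 C. Spikes: 300-5000 Hz band-pass, 8x rms threshold. Read-out: % change in mean single-electrode burst duration, DMSO-referenced, loss direction.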

[14] = CCTE_Shafer_MEA_acute_per_burst_spike_number_mean: CCTE's Neural Acute Assay for Average Number of Spikes Per Burst, Shafer Lab (AID 2284015);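 further: hits are decreases in mean spikes per burst versus baseline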
In short: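 Primary rat cortical neurons on 48-well MEA plates, treated on DIV 13 or 15 at 0.03-40 uM. Spontaneous activity recorded 40 min before and 40 min after compound at 37 C; percent change in mean spikes per single-electrode burst per well, fitted in the loss direction versus DMSO.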

[15] = CCTE_Shafer_MEA_acute_interburst_interval_mean: CCTE's Neural Acute Assay for Mean Interburst Interval, Shafer Lab (AID 2284016);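 further: percent change of mean interburst interval versus each well's own pre-dose baseline; curves fitted for decrease in interburst interval relative to DMSO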
In short: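 Primary rat cortical neurons on 16-electrode MEA wells were recorded 40 min at baseline on DIV 13 or 15, then 40 min after compound (0.03-40 uM), at 37 C. Value is percent change in mean interburst interval per well, DMSO as negative control.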

[16] = CCTE_Shafer_MEA_acute_burst_percentage_mean: CCTE's Neural Acute Assay for Percentage of Spikes in a Burst, Shafer Lab (AID 2284017);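 on AC50: curve fitted for loss of signal so potency reflects decreased burst percentage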
In short: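 Primary rat cortical neurons on 16-electrode MEA wells; 40 min baseline recorded at DIV 13 or 15, then 40 min after compound (0.03-40 uM) at 37 C. Well-mean fraction of spikes in single-electrode bursts; percent change from baseline, DMSO as negative control.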

[17] = CCTE_Shafer_MEA_acute_burst_percentage_std: CCTE's Neural Acute Assay for Standard Deviation of Burst Percentage, Shafer Lab (AID 2284018);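 further: fitted in the negative direction so actives lower burst percentage SD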
In short: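 Rat primary cortical neurons on 48-well MEAs, DIV 13 or 15, 37 C. 40-min baseline then 40-min recording with compound (0.03-40 uM); well-level SD of per-electrode burst spike percentage, expressed as percent change from baseline.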

[18] = CCTE_Shafer_MEA_acute_per_network_burst_spike_number_std: CCTE's Neural Acute Assay for Standard Deviation of Number of Spikes in a Network Burst, Shafer Lab (AID 2284020);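 further: fitted for decrease in spike-number SD versus DMSO so actives lower it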
In short: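 Rat cortical cultures, DIV 13/15, 37 C; 20-min stabilisation, 40-min baseline, compound 0.03-40 uM, 40-min re-record. Spikes detected at 8x rms noise (300-5000 Hz band-pass). Readout: % change from baseline in per-burst spike-number SD.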

[19] = target: Myc proto-oncogene protein (Homo sapiens) (UniProt P01106); test: ATG_Myc_CIS: Attagene CIS-FACTORIAL HepG2 Assay for human Myelocytomatosis (Myc) Proto-Oncogene Transcription Factor (AID 2282990); conditions: HepG2, Attagene cis-reporter transcription factor activity; actives raise or lower the signal
In short: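 Fluorescence intensity of reporter-specific cDNA fragments, separated by capillary electrophoresis, gives the signal. Transfected HepG2 cells carrying cis-promoter reporter constructs are incubated with compound for 24 h; DMSO serves as baseline.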

Measured: AC50

Sequence of human Vitamin D Receptor (VDR), VDR (gene 7421) (P11473 whole entry, looked up, the tested form may be a part): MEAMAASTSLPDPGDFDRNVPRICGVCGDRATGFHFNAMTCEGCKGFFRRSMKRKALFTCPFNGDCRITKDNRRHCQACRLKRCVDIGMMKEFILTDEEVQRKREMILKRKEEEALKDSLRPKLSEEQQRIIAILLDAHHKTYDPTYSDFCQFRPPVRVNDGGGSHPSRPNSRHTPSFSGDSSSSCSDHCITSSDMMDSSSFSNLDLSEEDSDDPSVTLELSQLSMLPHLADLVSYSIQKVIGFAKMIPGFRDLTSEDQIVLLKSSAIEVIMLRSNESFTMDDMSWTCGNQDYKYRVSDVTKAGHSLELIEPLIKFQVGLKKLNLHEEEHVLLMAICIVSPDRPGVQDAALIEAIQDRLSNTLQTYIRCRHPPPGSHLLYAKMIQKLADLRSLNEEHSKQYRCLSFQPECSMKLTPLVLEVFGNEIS
Sequence of Oxysterols receptor LXR-beta (Homo sapiens) (P55055 whole entry, looked up, the tested form may be a part): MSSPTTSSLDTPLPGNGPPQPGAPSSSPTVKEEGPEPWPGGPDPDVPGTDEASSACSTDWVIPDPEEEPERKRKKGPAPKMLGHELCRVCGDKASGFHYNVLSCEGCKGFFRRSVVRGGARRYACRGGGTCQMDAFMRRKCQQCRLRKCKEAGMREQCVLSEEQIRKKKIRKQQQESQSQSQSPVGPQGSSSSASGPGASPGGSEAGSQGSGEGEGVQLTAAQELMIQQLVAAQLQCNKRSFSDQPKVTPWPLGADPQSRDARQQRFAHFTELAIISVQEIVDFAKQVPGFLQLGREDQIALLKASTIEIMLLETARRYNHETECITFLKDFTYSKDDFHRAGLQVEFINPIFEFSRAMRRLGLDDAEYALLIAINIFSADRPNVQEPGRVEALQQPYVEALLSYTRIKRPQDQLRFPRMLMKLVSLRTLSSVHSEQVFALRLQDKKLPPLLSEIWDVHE
Sequence of Myc proto-oncogene protein (Homo sapiens) (P01106 whole entry, looked up, the tested form may be a part): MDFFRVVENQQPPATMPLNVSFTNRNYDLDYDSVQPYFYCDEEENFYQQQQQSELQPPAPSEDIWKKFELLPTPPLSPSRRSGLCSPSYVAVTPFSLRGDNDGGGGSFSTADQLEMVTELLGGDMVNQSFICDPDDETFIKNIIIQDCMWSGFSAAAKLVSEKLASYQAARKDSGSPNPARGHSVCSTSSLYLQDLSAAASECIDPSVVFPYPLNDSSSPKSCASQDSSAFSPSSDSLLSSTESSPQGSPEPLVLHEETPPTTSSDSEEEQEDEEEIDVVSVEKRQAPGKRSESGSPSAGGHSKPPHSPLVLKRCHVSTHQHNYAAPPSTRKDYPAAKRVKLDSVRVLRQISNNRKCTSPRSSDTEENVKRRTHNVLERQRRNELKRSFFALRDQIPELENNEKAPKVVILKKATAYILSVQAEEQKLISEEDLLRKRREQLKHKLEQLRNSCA

CCCCC(CC)COC(=O)C=Cc1ccc(OC)cc1 (centres undefined)
active: CD69, CD69 (gene 969) 15.4 µM and 23.4 µM
inactive: [1] | [2] | [3] | [4] | [5]

CC1=NN(c2cc(Cl)c(S(=O)(=O)O)cc2Cl)C(=O)C1N=Nc1ccc(S(=O)(=O)O)cc1 (centres undefined)
inactive: [6] | [7] | [8] | [9] | [10]

O=C(O)/C=C\C(=O)O
inactive: [6] | [8] | [9]

COc1cc(CNC(=O)CCCC/C=C/C(C)C)ccc1O
active: [16] 4.25 µM | [17] 8.5 µM
not listed: [6] | [7] | [8] | [9] | [10] | [19]
inactive: all other assays above

CC(C)(C)NC(=O)[C@@H]1CN(Cc2cccnc2)CCN1C[C@@H](O)C[C@@H](Cc1ccccc1)C(=O)N[C@H]1c2ccccc2C[C@H]1O
inactive: [6] | [7] | [9] | [19] | [10]

Clc1ccccn1
inactive: [6] | [7] | [8] | [19]

COc1ccccc1Oc1c(NS(=O)(=O)c2ccc(C(C)(C)C)cc2)nc(-c2ncccn2)nc1OCCO
active: [15] 5.33 µM
not listed: [6] | [7] | [8] | [9] | [10] | [19]
inactive: all other assays above

CCCc1c(OCCCCc2nn[nH]n2)ccc(C(C)=O)c1O
inactive: [6] | [7] | [9] | [19] | [10]

O=[N+]([O-])c1cc(S(=O)(=O)Nc2ccccc2)ccc1Nc1ccccc1
active: [11] 2980 nM | [16] 25.1 µM | [17] 15 µM | [18] 1.22 µM | [1] 33.7 µM and 31.5 µM | [2] 28.7 µM and 29.5 µM | [3] 20 µM and 7.26 µM | [5] 31 µM and 36.6 µM | CD69, CD69 (gene 969) 13.2 µM and 10.7 µM
inactive: [12] | [13] | [14] | [15] | [4]

CCCCn1cc[n+](C)c1
inactive: [9] | [19]

CC/C=C\CC1=C(C)CCC1=O
inactive: [7] | [9] | [19] | [10]

CCO[Si](OCC)(OCC)c1ccccc1
inactive: [7] | [8] | [10]

OC(C(F)(F)F)(C(F)(F)F)C(O)(C(F)(F)F)C(F)(F)F
inactive: [4] | [5]
active: [1] 45.2 µM and 54.8 µM | [2] 47.3 µM and 46.1 µM | [3] 12.3 µM and 11.5 µM | CD69, CD69 (gene 969) 12.9 µM and 9.36 µM

COc1ccccc1OCC(O)CO (centres undefined)
inactive: [6] | [7] | [19]

COc1ccc2ccccc2c1
inactive: [8] | [19]

CC1=CCCC(C)(C)C12CCC(C)O2 (centres undefined)
inactive: [8] | [9] | [19]

COc1ccc(C(=O)c2ccccc2O)c(O)c1
active: [11] 5.33 nM | [12] 3 nM
not listed: [6] | [7] | [8] | [9] | [10] | [19]
inactive: all other assays above

CCC[Si](OC(C)=O)(OC(C)=O)OC(C)=O
active: [11] 72.1 nM | [12] 55.4 nM | CD69, CD69 (gene 969) 327 nM
inactive: [13] | [14] | [15] | [16] | [17] | [18] | [1] | [2] | [3] | [4] | [5] | CD69, CD69 (gene 969)

CN(C)CCC(c1ccc(Cl)cc1)c1ccccn1 (centres undefined)
inactive: [8] | [9] | [11] | [12] | [13]
active: [14] 24.3 µM | [15] 23.9 µM | [16] 23.8 µM | [17] 27.1 µM | [18] 19.5 µM

Cc1c(C(N)=O)cc([N+](=O)[O-])cc1[N+](=O)[O-]
active: [11] 3.2 nM | [2] 32.7 µM and 30.5 µM
not listed: [6] | [7] | [8] | [9] | [10] | [19]
inactive: all other assays above

CC1=C(CC=O)C(C)(C)CCC1
inactive: [6] | [9] | [10]

CCCCCCCCCCCCCC
inactive: [7] | [8] | [10]

CCC(C)NC(N)=O (centres undefined)
inactive: [6] | [7]

CC(C)C1OCCN1CCOC(=O)NCCCCCCNC(=O)OCCN1CCOC1C(C)C (centres undefined)
active: [11] 16.3 nM
not listed: [6] | [7] | [8] | [9] | [10] | [19]
inactive: all other assays above

COC(=O)c1ccccc1
active: [6] 500 nM
inactive: [8] | [9] | [19] | [10]

CCCCCCCCCCC1CO1 (centres undefined)
inactive: [8] | [19] | [10]

CNCCC(Oc1ccc(C(F)(F)F)cc1)c1ccccc1 (centres undefined)
inactive: [13] | [14] | [15] | [18]
active: [11] 877 nM | [12] 693 nM | [16] 7.59 µM | [17] 5.91 µM

From PubChem BioAssay (EPA / NIEHS)
